Results taken from PubChem BioAssay (NCATS).
Records with an inconclusive call do not appear. Calls of active or inactive are those of the source. The call rests on the fitted dose curve; in most records, active means well fitted curve in the direction sought with a large enough effect; inconclusive means small, poorly fitted or top-dose-only effect, or another doubt; inactive means no such curve, though single readings can be large; an effect the other way counts as inactive or inconclusive. Where a SMILES comes first, the peptide text is derived from it. Bridges are numbered along the chain shown (N, C = ends). [ ]: non-standard residue; d: D form. hArg = N=C(N)NCCCC[C@H](N)C(=O)O; Mpa = O=C(O)CCS

Experiments:
MCC-13 = experiment: qHTS assay to identify novel small-molecules to repurpose for Merkel cell carcinoma treatment (AID 1296009); details: MCC and control cell lines, CellTiter-Glo viability, 72 h; series mostly up to 46 µM; further: nearly all actives have a fitted effect of over 60% in size
In short: (§1)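 After compound transfer in DMSO, plates were kept 72 hr at 37 degree celsius. Luminescent ATP signal from CellTiter-Glo served as viability measure, normalized against DMSO and no-cell controls.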

MCC-26 = experiment: as above; details: MCC and control cell lines, CellTiter-Glo viability, 72 h; series mostly up to 46 µM
In short: as §1

MKL-1 = experiment: as above; details: MCC and control cell lines, CellTiter-Glo viability, 72 h; series mostly up to 46 µM
In short: as §1

MKL-2 = experiment: as above; details: MCC and control cell lines, CellTiter-Glo viability, 72 h; series mostly up to 46 µM
In short: as §1

UISO = experiment: as above; details: MCC and control cell lines, CellTiter-Glo viability, 72 h; series mostly up to 46 µM
In short: as §1

WaGa = experiment: as above; details: MCC and control cell lines, CellTiter-Glo viability, 72 h; series mostly up to 46 µM
In short: as §1

C33A = experiment: Primary qHTS to identify gynecologic anti-cancer compounds using libraries of approved drugs and bioactive compounds (AID 1345084); details: Gynecologic cancer cell panel viability, ATPlite luminescence, 48 h; series mostly up to 57.5 µM; further: nearly all actives have a fitted effect of over 55% in size
In short: (§2)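 Five-point cytotoxicity, 48 h drug exposure at 37 C, 5% CO2, on cells seeded 16 h beforehand. ATP content read by ATPlite luminescence.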

CAOV3 = experiment: as above; details: Gynecologic cancer cell panel viability, ATPlite luminescence, 48 h; series mostly up to 57.5 µM
In short: as §2

CASKI = experiment: as above; details: Gynecologic cancer cell panel viability, ATPlite luminescence, 48 h; series mostly up to 57.5 µM
In short: as §2

Es-2 = experiment: as above; details: Gynecologic cancer cell panel viability, ATPlite luminescence, 48 h; series mostly up to 57.5 µM
In short: as §2

HeLa = experiment: as above; details: Gynecologic cancer cell panel viability, ATPlite luminescence, 48 h; series mostly up to 57.5 µM
In short: as §2

Hek293T = experiment: as above; details: Gynecologic cancer cell panel viability, ATPlite luminescence, 48 h, control line for the selectivity index; series mostly up to 57.5 µM
In short: as §2

JEG-3 = experiment: as above; details: Gynecologic cancer cell panel viability, ATPlite luminescence, 48 h; series mostly up to 57.5 µM
In short: as §2

OV90 = experiment: as above; details: Gynecologic cancer cell panel viability, ATPlite luminescence, 48 h; series mostly up to 57.5 µM
In short: as §2

PA-1 = experiment: as above; details: Gynecologic cancer cell panel viability, ATPlite luminescence, 48 h; series mostly up to 57.5 µM
In short: as §2

SKOV3 = experiment: as above; details: Gynecologic cancer cell panel viability, ATPlite luminescence, 48 h; series mostly up to 57.5 µM
In short: as §2

Tov-21-G = experiment: as above; details: Gynecologic cancer cell panel viability, ATPlite luminescence, 48 h; series mostly up to 57.5 µM
In short: as §2

Tov112D = experiment: as above; details: Gynecologic cancer cell panel viability, ATPlite luminescence, 48 h; series mostly up to 57.5 µM
In short: as §2

NIH3T3 = experiment: qHTS assay to identify novel small-molecules to repurpose for Merkel cell carcinoma treatment (AID 1296009); details: MCC and control cell lines, CellTiter-Glo viability, 72 h; at 44.8 µM (top of the series) unless noted; further: nearly all actives have a fitted effect of over 60% in size
In short: as §1

Measured: Potency

CC(C)CCOC(=O)c1ccc(N(C)C)cc1
inactive: MCC-13 | MCC-26 | MKL-1 | MKL-2 | UISO | WaGa | C33A | CAOV3 | CASKI | Es-2 | HeLa | Hek293T | JEG-3 | OV90 | PA-1 | SKOV3 | Tov-21-G | Tov112D

CCCCCC(C)N (stereo unspecified)
inactive: MCC-13 | MCC-26 | MKL-1 | MKL-2 | UISO | WaGa | C33A | CAOV3 | CASKI | Es-2 | HeLa | Hek293T | JEG-3 | OV90 | PA-1 | SKOV3 | Tov-21-G | Tov112D

NC(=O)[C@@H]1CSSCCC(=O)N[C@@H](CCCCN=C(N)N)C(=O)NCC(=O)N[C@@H](CC(=O)O)C(=O)N[C@@H](Cc2c[nH]c3ccccc23)C(=O)N2CCC[C@H]2C(=O)N1 ([Mpa][hArg]GDWPC-NH2; disulfide 1-7)
inactive: MCC-13 | MCC-26 | MKL-1 | MKL-2 | UISO | WaGa | C33A | CAOV3 | CASKI | Es-2 | HeLa | Hek293T | JEG-3 | OV90 | PA-1 | SKOV3 | Tov-21-G | Tov112D

CCCNC(C)(C)COC(=O)c1ccccc1
inactive: MCC-13 | MCC-26 | MKL-1 | MKL-2 | UISO | WaGa | C33A | CAOV3 | CASKI | Es-2 | HeLa | Hek293T | JEG-3 | OV90 | PA-1 | SKOV3 | Tov-21-G | Tov112D

CN1C[C@@H]2C[C@H]1CN2c1cc2c(cc1F)c(=O)c(C(=O)O)cn2C1CC1
inactive: MCC-13 | MCC-26 | MKL-1 | MKL-2 | UISO | WaGa | C33A | CAOV3 | CASKI | Es-2 | HeLa | Hek293T | JEG-3 | OV90 | PA-1 | SKOV3 | Tov-21-G | Tov112D

CCN(CC)CC1CCCCN1CC(=O)N1c2ccccc2C(=O)Nc2cccnc21 (stereo unspecified)
inactive: MCC-13 | MCC-26 | MKL-1 | MKL-2 | UISO | WaGa | C33A | CAOV3 | CASKI | Es-2 | HeLa | Hek293T | JEG-3 | OV90 | PA-1 | SKOV3 | Tov-21-G | Tov112D

C[N+]1(C)CCCC(OC(=O)C(O)(c2ccccc2)c2ccccc2)C1 (stereo unspecified)
inactive: MCC-13 | MCC-26 | MKL-1 | MKL-2 | UISO | WaGa | C33A | CAOV3 | CASKI | Es-2 | HeLa | Hek293T | JEG-3 | OV90 | PA-1 | SKOV3 | Tov-21-G | Tov112D

O[C@@H]1CO[C@H]2[C@@H]1OC[C@@H]2O
inactive: MCC-13 | MCC-26 | MKL-1 | MKL-2 | UISO | WaGa | C33A | CAOV3 | CASKI | Es-2 | HeLa | Hek293T | JEG-3 | OV90 | PA-1 | SKOV3 | Tov-21-G | Tov112D

CC(=O)OC[C@H]1O[C@@](COC(C)=O)(O[C@H]2O[C@H](COC(C)=O)[C@@H](OC(C)=O)[C@H](OC(C)=O)[C@H]2OC(C)=O)[C@@H](OC(C)=O)[C@@H]1OC(C)=O
inactive: MCC-13 | MCC-26 | MKL-1 | MKL-2 | UISO | WaGa | C33A | CAOV3 | CASKI | Es-2 | HeLa | Hek293T | JEG-3 | OV90 | PA-1 | SKOV3 | Tov-21-G | Tov112D

O=C(O)CCCCC1CCSS1 (stereo unspecified)
inactive: MCC-13 | MCC-26 | MKL-1 | MKL-2 | UISO | WaGa | C33A | CAOV3 | CASKI | Es-2 | HeLa | Hek293T | JEG-3 | OV90 | PA-1 | SKOV3 | Tov-21-G | Tov112D

CO[C@@]1(NC(=O)C(C(=O)O)c2ccc(O)cc2)C(=O)N2C(C(=O)O)=C(CSc3nnnn3C)CO[C@@H]21 (stereo partly specified)
inactive: MCC-13 | MCC-26 | MKL-1 | MKL-2 | UISO | WaGa | C33A | CAOV3 | CASKI | Es-2 | HeLa | Hek293T | JEG-3 | OV90 | PA-1 | SKOV3 | Tov-21-G | Tov112D

Cc1cccc(Nc2ccccc2C(=O)O)c1C
inactive: MCC-13 | MCC-26 | MKL-1 | MKL-2 | UISO | WaGa | C33A | CAOV3 | CASKI | Es-2 | HeLa | Hek293T | JEG-3 | OV90 | PA-1 | SKOV3 | Tov-21-G | Tov112D

CC(C)CCCC(C)CCCC(C)CCCCC(C)CCCC(C)CCCC(C)C (stereo unspecified)
inactive: MCC-13 | MCC-26 | MKL-1 | MKL-2 | UISO | WaGa | C33A | CAOV3 | CASKI | Es-2 | HeLa | Hek293T | JEG-3 | OV90 | PA-1 | SKOV3 | Tov-21-G | Tov112D

OC(CCN1CCCC1)(c1ccccc1)C1CCCCC1 (stereo unspecified)
inactive: MCC-13 | MCC-26 | MKL-1 | MKL-2 | NIH3T3 | UISO | WaGa | C33A | CASKI | Es-2 | HeLa | Hek293T | JEG-3 | PA-1 | SKOV3 | Tov-21-G | Tov112D
